# From paper PMC7862700, “An all-to-all approach to the identification of sequence-specific readers for epigenetic DNA modifications on cytosine”
# Columns and labels:
# Assay in all cases: DAPPL (digital affinity profiling via proximity ligation, sequencing); 10 mM Tris-HCl pH 7.5, 50 mM NaCl, 1 mM DTT, 4% glycerol, room temperature, 30 min; GST-TFs on glutathione beads, 16-mer random dsDNA library, 0.1% formaldehyde crosslink after washing; high values mean tight binding
# FLI1 = target: T1, FLI1 (Homo sapiens, UniProt Q01543 1-452); settings: protein: recombinant; tags: N-terminal GST; dsDNA, one strand shown
# T1 sequence: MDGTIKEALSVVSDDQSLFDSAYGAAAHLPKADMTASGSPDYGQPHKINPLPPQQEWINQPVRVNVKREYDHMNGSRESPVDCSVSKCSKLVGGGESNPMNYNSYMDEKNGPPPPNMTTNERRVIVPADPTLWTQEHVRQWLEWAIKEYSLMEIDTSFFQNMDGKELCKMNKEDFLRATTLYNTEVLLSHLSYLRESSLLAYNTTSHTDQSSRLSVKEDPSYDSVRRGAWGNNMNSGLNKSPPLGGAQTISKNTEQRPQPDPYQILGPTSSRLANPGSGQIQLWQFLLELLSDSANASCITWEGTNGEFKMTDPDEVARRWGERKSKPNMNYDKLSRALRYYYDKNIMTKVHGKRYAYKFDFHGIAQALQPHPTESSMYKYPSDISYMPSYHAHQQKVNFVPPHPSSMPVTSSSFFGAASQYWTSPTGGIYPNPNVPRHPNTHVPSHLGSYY
# Method in brief: (§1)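 Binding signal is given per hexamer as its read frequency for a factor divided by its frequency in the tag-only sample. GST-fused human transcription factors were expressed in yeast, captured on glutathione beads, barcoded with DNA and pooled with that sample, then incubated with 200 nmole of a 16-mer random double-stranded DNA library in Tris/NaCl/DTT/glycerol buffer for 30 min at room temperature. The pools were then washed, crosslinked, proximity-ligated, amplified by PCR and sequenced on an Illumina NextSeq500.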
# ELK1 = target: T2, ELK1 (Homo sapiens, UniProt P19419 1-428); settings: protein: recombinant; tags: N-terminal GST; dsDNA, one strand shown
# T2 sequence: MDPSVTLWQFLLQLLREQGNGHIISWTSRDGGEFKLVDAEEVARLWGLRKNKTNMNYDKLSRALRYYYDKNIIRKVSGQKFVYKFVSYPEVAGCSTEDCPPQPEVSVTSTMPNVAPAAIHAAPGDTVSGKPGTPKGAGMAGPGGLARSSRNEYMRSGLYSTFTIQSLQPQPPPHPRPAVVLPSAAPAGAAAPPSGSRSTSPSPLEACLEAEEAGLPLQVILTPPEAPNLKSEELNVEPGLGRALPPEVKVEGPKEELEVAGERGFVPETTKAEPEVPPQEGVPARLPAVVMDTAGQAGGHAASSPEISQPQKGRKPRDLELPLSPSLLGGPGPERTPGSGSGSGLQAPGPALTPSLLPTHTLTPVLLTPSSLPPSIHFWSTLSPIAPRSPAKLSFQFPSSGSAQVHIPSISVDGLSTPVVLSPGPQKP
# Method in brief: as §1
# GABPA = target: T3, GABPA (Homo sapiens, UniProt Q06546 1-454); settings: protein: recombinant; tags: N-terminal GST; dsDNA, one strand shown
# T3 sequence: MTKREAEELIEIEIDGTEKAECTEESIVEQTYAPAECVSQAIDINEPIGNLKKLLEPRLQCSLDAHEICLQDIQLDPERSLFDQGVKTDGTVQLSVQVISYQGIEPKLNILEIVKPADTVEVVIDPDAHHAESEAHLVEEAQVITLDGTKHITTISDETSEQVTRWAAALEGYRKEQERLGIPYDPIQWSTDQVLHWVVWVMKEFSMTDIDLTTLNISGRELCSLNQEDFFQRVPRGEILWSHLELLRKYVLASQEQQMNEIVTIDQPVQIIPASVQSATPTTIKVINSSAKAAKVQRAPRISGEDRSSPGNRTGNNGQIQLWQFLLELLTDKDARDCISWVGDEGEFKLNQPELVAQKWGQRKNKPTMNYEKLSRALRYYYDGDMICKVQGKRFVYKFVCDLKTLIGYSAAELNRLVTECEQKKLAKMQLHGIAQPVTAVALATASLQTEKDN
# Method in brief: as §1
# ERG = target: T4, ERG (Homo sapiens, UniProt P11308 1-479); settings: protein: recombinant; tags: N-terminal GST; dsDNA, one strand shown
# T4 sequence: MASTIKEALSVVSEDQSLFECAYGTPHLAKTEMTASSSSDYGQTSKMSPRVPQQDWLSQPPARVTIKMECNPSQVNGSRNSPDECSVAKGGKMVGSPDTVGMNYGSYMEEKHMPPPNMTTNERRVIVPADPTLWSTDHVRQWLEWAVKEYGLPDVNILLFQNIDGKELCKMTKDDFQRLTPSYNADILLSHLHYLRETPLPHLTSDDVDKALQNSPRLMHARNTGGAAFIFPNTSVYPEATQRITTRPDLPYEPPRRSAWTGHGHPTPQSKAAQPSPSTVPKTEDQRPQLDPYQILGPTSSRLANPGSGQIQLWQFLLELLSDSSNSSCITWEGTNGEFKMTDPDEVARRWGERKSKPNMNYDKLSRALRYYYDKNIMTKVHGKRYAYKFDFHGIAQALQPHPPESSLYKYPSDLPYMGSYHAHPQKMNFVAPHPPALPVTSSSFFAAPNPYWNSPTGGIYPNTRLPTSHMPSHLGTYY
# Method in brief: as §1
# ELF1 = ELF1 (Homo sapiens, UniProt P32519 1-619); settings: protein: recombinant; tags: N-terminal GST; dsDNA, one strand shown
# Method in brief: as §1
# EHF = target: T5, EHF (Homo sapiens, UniProt Q9NZC4 1-300); settings: protein: recombinant; tags: N-terminal GST; dsDNA, one strand shown
# T5 sequence: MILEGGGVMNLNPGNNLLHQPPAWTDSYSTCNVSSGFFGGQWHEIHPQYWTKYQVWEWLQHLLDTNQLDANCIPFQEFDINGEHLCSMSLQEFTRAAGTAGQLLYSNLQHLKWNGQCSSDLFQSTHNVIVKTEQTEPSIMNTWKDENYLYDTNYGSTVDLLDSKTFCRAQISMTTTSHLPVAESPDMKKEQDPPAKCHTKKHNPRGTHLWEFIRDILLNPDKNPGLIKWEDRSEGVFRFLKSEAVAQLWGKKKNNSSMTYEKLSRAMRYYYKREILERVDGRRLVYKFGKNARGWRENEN
# Method in brief: as §1
# SPI1 = SPI1 (Homo sapiens, UniProt P17947 1-270); settings: protein: recombinant; tags: N-terminal GST; dsDNA, one strand shown
# Method in brief: as §1
# SPIB = SPIB (Homo sapiens, UniProt Q01892 1-262); settings: protein: recombinant; tags: N-terminal GST; dsDNA, one strand shown
# Method in brief: as §1
# ELK3 = target: T6, ELK3 (Homo sapiens, UniProt P41970 1-407); settings: protein: recombinant; tags: N-terminal GST; dsDNA, one strand shown
# T6 sequence: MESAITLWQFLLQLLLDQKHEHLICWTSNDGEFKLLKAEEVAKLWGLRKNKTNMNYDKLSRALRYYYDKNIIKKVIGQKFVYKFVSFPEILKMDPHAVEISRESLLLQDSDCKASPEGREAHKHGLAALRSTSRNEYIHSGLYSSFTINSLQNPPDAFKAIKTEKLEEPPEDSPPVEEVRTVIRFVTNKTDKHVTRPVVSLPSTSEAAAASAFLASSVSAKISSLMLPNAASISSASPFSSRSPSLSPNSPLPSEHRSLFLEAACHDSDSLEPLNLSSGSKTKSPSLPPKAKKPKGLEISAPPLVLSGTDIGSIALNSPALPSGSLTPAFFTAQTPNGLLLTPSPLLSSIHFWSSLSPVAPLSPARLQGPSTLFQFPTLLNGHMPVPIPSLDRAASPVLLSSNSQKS
# Method in brief: as §1
# FEV = target: T7, FEV (Homo sapiens, UniProt Q99581 1-238); settings: protein: recombinant; tags: N-terminal GST; dsDNA, one strand shown
# T7 sequence: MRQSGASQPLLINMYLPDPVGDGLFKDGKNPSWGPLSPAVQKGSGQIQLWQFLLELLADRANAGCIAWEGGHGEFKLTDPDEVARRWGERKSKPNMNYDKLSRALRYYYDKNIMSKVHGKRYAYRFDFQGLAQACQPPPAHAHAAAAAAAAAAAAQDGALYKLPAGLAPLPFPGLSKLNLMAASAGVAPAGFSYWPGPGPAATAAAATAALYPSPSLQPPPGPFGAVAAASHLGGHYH
# Method in brief: as §1
# ETV5 = ETV5 (Homo sapiens, UniProt P41161 1-510); settings: protein: recombinant; tags: N-terminal GST; dsDNA, one strand shown
# Method in brief: as §1
# HSF1 = HSF1 (Homo sapiens, UniProt Q00613 1-529); settings: protein: recombinant; tags: N-terminal GST; chain copies: 3; dsDNA, one strand shown
# Method in brief: as §1
# SPIC = target: T8, SPIC (Homo sapiens, UniProt Q8N5J4 1-248); settings: protein: recombinant; tags: N-terminal GST; dsDNA, one strand shown
# T8 sequence: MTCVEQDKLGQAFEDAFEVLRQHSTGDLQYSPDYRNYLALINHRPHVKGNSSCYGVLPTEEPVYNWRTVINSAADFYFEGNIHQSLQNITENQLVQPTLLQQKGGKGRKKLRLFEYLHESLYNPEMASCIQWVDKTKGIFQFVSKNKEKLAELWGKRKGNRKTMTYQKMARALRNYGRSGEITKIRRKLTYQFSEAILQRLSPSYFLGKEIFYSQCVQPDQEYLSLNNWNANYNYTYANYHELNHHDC
# Method in brief: as §1
# ELF4 = ELF4 (Homo sapiens, UniProt Q99607 1-663); settings: protein: recombinant; tags: N-terminal GST; dsDNA, one strand shown
# Method in brief: as §1
# ELK4 = target: T9, ELK4 (Homo sapiens, UniProt P28324-2 1-405); settings: protein: recombinant; tags: N-terminal GST; dsDNA, one strand shown
# T9 sequence: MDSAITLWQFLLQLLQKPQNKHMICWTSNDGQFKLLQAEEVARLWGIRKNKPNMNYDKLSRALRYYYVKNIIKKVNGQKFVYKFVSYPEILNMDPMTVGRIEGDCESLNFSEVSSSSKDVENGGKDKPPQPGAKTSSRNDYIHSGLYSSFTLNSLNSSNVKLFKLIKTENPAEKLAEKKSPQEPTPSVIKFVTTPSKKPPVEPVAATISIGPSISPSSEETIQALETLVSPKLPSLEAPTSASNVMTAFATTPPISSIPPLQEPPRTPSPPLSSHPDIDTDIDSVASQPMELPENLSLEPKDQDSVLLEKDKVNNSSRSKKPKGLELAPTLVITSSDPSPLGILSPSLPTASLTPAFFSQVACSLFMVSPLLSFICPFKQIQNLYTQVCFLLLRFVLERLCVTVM
# Method in brief: as §1
# ETV2 = target: T10, ETV2 (Homo sapiens, UniProt O00321 1-342); settings: protein: recombinant; tags: N-terminal GST; dsDNA, one strand shown
# T10 sequence: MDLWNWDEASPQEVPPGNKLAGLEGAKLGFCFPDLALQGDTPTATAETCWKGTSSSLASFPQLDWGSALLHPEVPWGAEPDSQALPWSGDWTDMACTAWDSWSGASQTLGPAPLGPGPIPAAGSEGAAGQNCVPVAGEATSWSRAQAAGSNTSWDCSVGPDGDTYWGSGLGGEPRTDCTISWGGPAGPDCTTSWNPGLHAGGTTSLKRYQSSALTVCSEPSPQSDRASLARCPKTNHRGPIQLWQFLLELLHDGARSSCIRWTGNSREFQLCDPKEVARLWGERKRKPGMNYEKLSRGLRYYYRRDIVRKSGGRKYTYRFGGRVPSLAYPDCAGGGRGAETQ
# Method in brief: as §1
# ELF3 = target: T11, ELF3 (Homo sapiens, UniProt P78545 1-371); settings: protein: recombinant; tags: N-terminal GST; dsDNA, one strand shown
# T11 sequence: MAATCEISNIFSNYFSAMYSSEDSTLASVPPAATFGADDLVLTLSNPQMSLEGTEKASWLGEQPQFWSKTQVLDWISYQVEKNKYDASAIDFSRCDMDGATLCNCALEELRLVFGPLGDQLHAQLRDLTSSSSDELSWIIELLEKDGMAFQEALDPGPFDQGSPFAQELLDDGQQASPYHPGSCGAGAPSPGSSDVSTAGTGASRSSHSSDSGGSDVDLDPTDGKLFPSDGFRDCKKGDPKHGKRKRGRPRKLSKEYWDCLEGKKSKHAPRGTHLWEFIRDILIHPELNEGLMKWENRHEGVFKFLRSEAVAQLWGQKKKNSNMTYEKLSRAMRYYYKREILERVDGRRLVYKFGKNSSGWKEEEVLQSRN
# Method in brief: as §1
# CRX = CRX (Homo sapiens, UniProt O43186 1-299); settings: protein: recombinant; tags: N-terminal GST; dsDNA, one strand shown
# Method in brief: as §1
# ETV1 = ETV1 (Homo sapiens, UniProt P50549 1-477); settings: protein: recombinant; tags: N-terminal GST; dsDNA, one strand shown
# Method in brief: as §1
# Chain of ELF1 (P32519 whole entry): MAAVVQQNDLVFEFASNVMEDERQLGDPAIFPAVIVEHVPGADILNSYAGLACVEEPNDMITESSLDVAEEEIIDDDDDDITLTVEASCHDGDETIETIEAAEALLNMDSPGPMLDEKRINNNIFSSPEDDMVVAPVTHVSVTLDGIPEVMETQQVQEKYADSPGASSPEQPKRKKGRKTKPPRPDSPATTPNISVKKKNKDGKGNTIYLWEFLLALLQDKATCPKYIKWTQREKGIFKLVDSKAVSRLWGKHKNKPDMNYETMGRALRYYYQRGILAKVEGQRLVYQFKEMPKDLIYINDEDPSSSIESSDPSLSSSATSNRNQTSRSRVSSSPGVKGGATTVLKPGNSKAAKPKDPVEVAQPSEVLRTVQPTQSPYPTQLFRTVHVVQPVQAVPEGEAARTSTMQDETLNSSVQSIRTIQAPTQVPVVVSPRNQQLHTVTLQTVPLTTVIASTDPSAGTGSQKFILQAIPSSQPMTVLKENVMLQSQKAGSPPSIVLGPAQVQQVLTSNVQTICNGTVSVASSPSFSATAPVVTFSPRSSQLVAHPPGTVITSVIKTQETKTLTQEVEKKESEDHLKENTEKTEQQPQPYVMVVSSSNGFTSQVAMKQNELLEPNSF
# Chain of ETV1 (P50549 whole entry): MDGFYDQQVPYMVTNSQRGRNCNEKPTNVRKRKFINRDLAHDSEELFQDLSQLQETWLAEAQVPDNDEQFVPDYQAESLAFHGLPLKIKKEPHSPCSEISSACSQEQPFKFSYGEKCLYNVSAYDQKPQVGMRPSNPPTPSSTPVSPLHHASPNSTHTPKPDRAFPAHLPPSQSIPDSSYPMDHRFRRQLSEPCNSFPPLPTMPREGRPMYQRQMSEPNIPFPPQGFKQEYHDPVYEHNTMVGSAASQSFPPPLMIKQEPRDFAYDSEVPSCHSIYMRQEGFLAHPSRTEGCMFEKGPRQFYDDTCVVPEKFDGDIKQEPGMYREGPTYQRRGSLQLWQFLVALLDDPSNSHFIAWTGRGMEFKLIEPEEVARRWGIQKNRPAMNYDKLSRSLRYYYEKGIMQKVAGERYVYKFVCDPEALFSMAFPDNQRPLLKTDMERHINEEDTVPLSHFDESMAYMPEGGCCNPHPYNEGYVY
# Chain of CRX (O43186 whole entry): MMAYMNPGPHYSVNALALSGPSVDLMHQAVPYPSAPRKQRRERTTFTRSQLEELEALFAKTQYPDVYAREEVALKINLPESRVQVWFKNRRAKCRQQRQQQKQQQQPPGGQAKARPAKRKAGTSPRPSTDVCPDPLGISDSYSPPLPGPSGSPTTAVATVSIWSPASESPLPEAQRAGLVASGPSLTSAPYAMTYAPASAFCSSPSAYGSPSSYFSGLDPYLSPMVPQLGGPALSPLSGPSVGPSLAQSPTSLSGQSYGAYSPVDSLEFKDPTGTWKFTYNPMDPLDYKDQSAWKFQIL
# Chain of ELF4 (Q99607 whole entry): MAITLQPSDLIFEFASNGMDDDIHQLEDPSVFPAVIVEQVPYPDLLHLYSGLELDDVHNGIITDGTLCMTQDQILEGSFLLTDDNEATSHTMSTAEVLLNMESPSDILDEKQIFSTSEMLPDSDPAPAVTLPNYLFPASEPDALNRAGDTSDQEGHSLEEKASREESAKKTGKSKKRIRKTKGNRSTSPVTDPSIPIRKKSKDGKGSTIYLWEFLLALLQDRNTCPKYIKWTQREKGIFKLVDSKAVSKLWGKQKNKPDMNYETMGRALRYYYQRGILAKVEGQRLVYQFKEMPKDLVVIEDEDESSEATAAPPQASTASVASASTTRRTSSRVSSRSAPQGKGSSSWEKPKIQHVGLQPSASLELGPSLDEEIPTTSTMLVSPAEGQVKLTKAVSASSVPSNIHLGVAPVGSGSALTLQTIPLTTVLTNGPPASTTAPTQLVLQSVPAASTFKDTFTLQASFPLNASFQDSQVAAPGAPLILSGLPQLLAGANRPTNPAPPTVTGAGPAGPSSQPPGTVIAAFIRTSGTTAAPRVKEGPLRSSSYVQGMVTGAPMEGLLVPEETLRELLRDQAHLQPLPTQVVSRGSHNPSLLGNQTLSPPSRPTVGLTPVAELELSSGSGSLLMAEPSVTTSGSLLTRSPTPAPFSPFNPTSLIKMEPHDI
# Chain of HSF1 (Q00613 whole entry): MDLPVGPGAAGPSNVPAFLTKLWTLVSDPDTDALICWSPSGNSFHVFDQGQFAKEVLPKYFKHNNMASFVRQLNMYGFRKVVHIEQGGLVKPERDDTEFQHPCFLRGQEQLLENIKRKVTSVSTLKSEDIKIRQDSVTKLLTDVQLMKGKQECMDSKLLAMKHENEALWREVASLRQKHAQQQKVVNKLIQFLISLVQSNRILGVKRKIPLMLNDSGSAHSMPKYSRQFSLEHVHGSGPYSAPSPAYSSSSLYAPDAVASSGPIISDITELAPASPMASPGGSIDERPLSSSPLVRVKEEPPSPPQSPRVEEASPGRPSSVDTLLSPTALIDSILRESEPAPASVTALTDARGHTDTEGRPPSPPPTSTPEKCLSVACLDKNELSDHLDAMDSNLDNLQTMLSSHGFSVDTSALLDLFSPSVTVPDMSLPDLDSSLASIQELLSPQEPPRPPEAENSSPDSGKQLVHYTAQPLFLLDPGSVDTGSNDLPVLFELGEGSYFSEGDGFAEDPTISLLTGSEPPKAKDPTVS
# Chain of ETV5 (P41161 whole entry): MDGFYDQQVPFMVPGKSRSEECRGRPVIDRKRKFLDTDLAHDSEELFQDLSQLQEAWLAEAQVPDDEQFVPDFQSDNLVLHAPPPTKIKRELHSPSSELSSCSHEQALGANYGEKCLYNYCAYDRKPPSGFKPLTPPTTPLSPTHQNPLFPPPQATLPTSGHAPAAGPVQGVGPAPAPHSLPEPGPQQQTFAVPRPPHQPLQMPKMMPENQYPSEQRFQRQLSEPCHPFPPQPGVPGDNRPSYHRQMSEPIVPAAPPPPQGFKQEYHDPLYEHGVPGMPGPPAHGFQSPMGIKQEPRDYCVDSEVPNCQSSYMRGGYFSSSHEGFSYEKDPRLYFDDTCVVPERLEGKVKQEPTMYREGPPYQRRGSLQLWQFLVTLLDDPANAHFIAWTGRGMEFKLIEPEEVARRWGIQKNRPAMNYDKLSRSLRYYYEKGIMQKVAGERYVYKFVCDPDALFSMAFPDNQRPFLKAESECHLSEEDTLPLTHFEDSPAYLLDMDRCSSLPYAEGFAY
# Chain of SPIB (Q01892 whole entry): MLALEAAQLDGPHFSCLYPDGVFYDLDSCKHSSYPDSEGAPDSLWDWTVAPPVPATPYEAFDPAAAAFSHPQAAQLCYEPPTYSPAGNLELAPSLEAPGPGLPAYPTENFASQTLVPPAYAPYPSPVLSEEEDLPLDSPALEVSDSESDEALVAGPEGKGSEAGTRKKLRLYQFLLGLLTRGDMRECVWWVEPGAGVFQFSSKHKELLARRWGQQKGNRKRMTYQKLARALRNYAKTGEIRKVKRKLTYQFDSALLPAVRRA
sequence,measurement,setting,value
ATCTGC,binding signal,FLI1,"1.3 fold enrichment (6-mer frequency, TF over GST control)"
same,binding signal,ELK1,"1.28 fold enrichment (6-mer frequency, TF over GST control)"
same,binding signal,GABPA,"1.47 fold enrichment (6-mer frequency, TF over GST control)"
same,binding signal,ERG,"1.37 fold enrichment (6-mer frequency, TF over GST control)"
same,binding signal,ELF1,"1.45 fold enrichment (6-mer frequency, TF over GST control)"
same,binding signal,EHF,"1.34 fold enrichment (6-mer frequency, TF over GST control)"
same,binding signal,SPI1,"1.44 fold enrichment (6-mer frequency, TF over GST control)"
same,binding signal,SPIB,"1.41 fold enrichment (6-mer frequency, TF over GST control)"
same,binding signal,ELK3,"1.34 fold enrichment (6-mer frequency, TF over GST control)"
same,binding signal,FEV,"1.41 fold enrichment (6-mer frequency, TF over GST control)"
same,binding signal,ETV5,"1.46 fold enrichment (6-mer frequency, TF over GST control)"
same,binding signal,HSF1,"1.44 fold enrichment (6-mer frequency, TF over GST control)"
same,binding signal,SPIC,"1.46 fold enrichment (6-mer frequency, TF over GST control)"
same,binding signal,ELF4,"1.44 fold enrichment (6-mer frequency, TF over GST control)"
same,binding signal,ELK4,"1.5 fold enrichment (6-mer frequency, TF over GST control)"
same,binding signal,ETV2,"1.44 fold enrichment (6-mer frequency, TF over GST control)"
same,binding signal,ELF3,"1.14 fold enrichment (6-mer frequency, TF over GST control)"
same,binding signal,CRX,"1.67 fold enrichment (6-mer frequency, TF over GST control)"
same,binding signal,ETV1,"1.36 fold enrichment (6-mer frequency, TF over GST control)"
